Screening results (PubChem BioAssay)
A selection: hits, their analogues and other compounds. The true share with any hit is near 1.2%.
TrxR1 substrate = rat thioredoxin reductase 1 substrate activity. O89049. purified TrxR1 substrate turnover, NADPH consumption readout. Potency, µM (top dose mostly 114 µM), without a hit: at the top dose activity change, negative = substrate turnover. actives 0.01% (n = 390,000). AID 588456; note: potency is the fitted concentration of half-maximal effect; nearly all actives have a fitted effect of over 50% in size
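Rat TrxR1, dispensed at 90 nM, was prereduced with 400 uM NADPH (final) for 5 min at ~22 deg C, then incubated with compound 15 min before 400 uM selenite. A first-read NADPH fluorescence drop versus no-compound background flagged substrates.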
PKM2 act = increases activity of human pyruvate kinase M2; purified PKM2, Kinase-Glo ATP luminescence, activation; response scale: 0% is enzyme alone, no compound; actives 0.34% (n = 260,000); Potency, µM (titrated, usually from 57.5 µM), without a hit: at the top dose activation, hits mostly activators; P14618; note: potency is the fitted concentration of half-maximal effect; nearly all actives have a fitted effect of over 55% in size
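Purified hPK-M2 (>95% pure) converted ADP (0.1 mM final) to ATP with 0.5 mM PEP in 50 mM imidazole pH7.2, KCl, MgCl2, Tween 20, BSA; 1 h at room temperature. ATP detected by Kinase-Glo luminescence.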
GALK inh = galactokinase (human) inhibition | Purified GALK, Kinase-Glo residual ATP luminescence | Potency, µM (titrated, usually from 57.5 µM), inactives show at the highest dose activity change, negative = inhibition, usual class: inhibitors | actives 0.007% (n = 270,000) | AID 1868; note: potency is the fitted concentration of half-maximal effect
Target sequence (P51570 whole entry, looked up): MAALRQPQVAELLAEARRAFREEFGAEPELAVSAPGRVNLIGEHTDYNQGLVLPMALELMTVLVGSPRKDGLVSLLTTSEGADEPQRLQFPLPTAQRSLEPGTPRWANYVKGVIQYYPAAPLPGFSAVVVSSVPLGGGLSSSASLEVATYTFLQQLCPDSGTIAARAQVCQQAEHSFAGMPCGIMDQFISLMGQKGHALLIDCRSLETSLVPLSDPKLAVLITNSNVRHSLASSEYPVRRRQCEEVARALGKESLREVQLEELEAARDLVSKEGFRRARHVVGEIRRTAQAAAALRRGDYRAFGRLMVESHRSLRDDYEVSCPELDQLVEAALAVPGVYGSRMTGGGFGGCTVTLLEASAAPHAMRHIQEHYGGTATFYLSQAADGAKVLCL
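Human GALK (5 nM) with 35 uM ATP and 100 uM galactose in 20 mM HEPES pH 8.0, 5 mM MgCl2, 60 mM NaCl, 1 mM DTT, 0.01% BSA. After 1 h at room temperature, leftover ATP was read by Kinase-Glo Plus luminescence.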
PI4K2A block = PI4K2A (human) kinase inhibition; AID 1346378; actives 0.13% (n = 420,000); purified PI4K2A, ADP-Glo luminescence, 1 h; stronger effect = lower value; Q9BTU6; activity change, negative = inhibition, % at 76.9 µM; in the data active = activity change below about -50%; inconclusive = mostly about -30% to -49%;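 note: -100% = wells without enzyme as full effect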
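ADP-Glo luminescence measured ADP generated by PI4K2A enzyme (4 ug/mL before mixing) with 1.2 mM PI substrate (pre-mix) and 300 microM ATP (pre-mix). Tris pH7.5 buffer with MgCl2, Triton X-100; 1 h reaction at ambient temperature.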
rTrxR1 inhibitor = blocks rat thioredoxin reductase 1; O89049; recombinant rTrxR1, NADPH fluorescence consumption, selenite substrate; Potency, µM (highest dose often 114 µM), without a hit: top-dose activity change, negative = inhibition, most hits filed as inhibitors; actives 1% (n = 390,000); AID 588453; note: potency is the fitted concentration of half-maximal effect; nearly all actives have a fitted effect of over 65% in size
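Rat TrxR1 (90 nM in the dispensed reagent) was pre-reduced with 400 uM NADPH for 5 min at room temperature, then incubated with compound for 15 min. After 400 uM selenite was added, NADPH fluorescence (Ex 340/Em 450 nm) was followed for 8 min.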
Starred values were filed as active, the others as inactive; [ ] = remark or other dose. Unless noted, calls come from the whole dose curve; as a rule, active = well fitted curve in the direction sought with a large enough effect; inconclusive = small, poorly fitted or top-dose-only effect, or another doubt; inactive = no such curve, though single readings can be large; an effect the other way counts as inactive or inconclusive. Unless noted, % is set by controls: 0 for no effect and ±100 for the full control effect.

`Cn1c(N=Nc2ccccc2)nc2ccccc21` gave TrxR1 substrate -13%, PKM2 act -83%, GALK inh 10%, PI4K2A block -87* and rTrxR1 inhibitor -16%.
Screening CCOC(=O)c1cc(C#N)c(=S)[nH]c1C returned TrxR1 substrate -7%, PKM2 act -6%, GALK inh 0%, PI4K2A block 4 and rTrxR1 inhibitor 7.9µM*.
O=C1CCCC(O)=C1C(C#Cc1ccccc1)C1=C(O)CCCC1=O was read as TrxR1 substrate -15%, PKM2 act inconclusive, GALK inh 1%, PI4K2A block -17 and rTrxR1 inhibitor 10µM*.
`O=C(Nc1cccc([N+](=O)[O-])c1)NC1CCCCN(Cc2ccc(Cl)cc2)C1=O` (stereo unspecified) gave PI4K2A block 1.
Screening COc1ccc(C2C(O)C(c3c[nH]c4ccccc34)=NN2C(=O)CCl)cc1 (stereo unspecified) returned TrxR1 substrate -4%, PKM2 act 3%, GALK inh -7%, PI4K2A block -1 and rTrxR1 inhibitor 13µM*.
O=C1NC(=O)/C(=C\c2ccc(N3CCOCC3)o2)N1 was read as TrxR1 substrate -22%, PKM2 act 27%, GALK inh 0%, PI4K2A block -5 and rTrxR1 inhibitor 8.9µM*.
For CCc1ccc(NC(=O)CN(c2ccc(C)cc2)S(=O)(=O)c2cccs2)cc1 the results were TrxR1 substrate -5%, PI4K2A block 1 and rTrxR1 inhibitor -2%.
O=C(c1ccc(F)cc1)C(CN1CCOCC1)c1ccccc1 (stereo unspecified) was read as TrxR1 substrate -10%, PKM2 act 1%, GALK inh 7%, PI4K2A block 32 and rTrxR1 inhibitor 56µM*.
`CCN(C(=O)CSc1nnc(-c2cc(OC)c(OC)c(OC)c2)o1)c1ccccc1` gave TrxR1 substrate -8%, PI4K2A block -1 and rTrxR1 inhibitor 45µM*.
Screening CC(=O)N(c1ccccc1C)C1CCCC1 returned TrxR1 substrate -2%, PKM2 act -3%, GALK inh 1%, PI4K2A block -1 and rTrxR1 inhibitor 0%.
`COc1cc(NC(=O)c2ccccn2)ccc1NC(=O)c1ccccc1Cl` gave PI4K2A block -7.
Screening COC(=O)CSc1nc2nc(-c3cccs3)cc(C(F)(F)F)c2c(=O)[nH]1 returned TrxR1 substrate 150%, GALK inh -1%, PI4K2A block 8 and rTrxR1 inhibitor 63%.
Cc1[nH]c(-c2ccco2)nc1C(=O)O was read as TrxR1 substrate 4%, PKM2 act -9%, GALK inh -2%, PI4K2A block -9 and rTrxR1 inhibitor 18µM*.
For Cc1ccc(-c2nc(-c3ccccn3)no2)cc1Cl the results were TrxR1 substrate 2%, PKM2 act -49%, GALK inh 7%, PI4K2A block inconclusive and rTrxR1 inhibitor 11%.
Screening COC(=O)CSc1nnc(-c2ccc(NS(=O)(=O)c3ccccc3)cc2)o1 returned TrxR1 substrate 10%[57.1 µM], PKM2 act 25µM*, GALK inh 7%, PI4K2A block 2 and rTrxR1 inhibitor -2%.
`COc1ccc(CN2C(=O)N(c3ccccc3)C(=O)C2c2ccccc2)cc1COc1ccc(NC(C)=O)cc1` (stereo unspecified) gave TrxR1 substrate 0% and rTrxR1 inhibitor -7%.
Screening COc1ccc(CN(C(=O)/C=C/c2ccco2)C2CCS(=O)(=O)C2)cc1 (stereo unspecified) returned TrxR1 substrate 13%[11.4 µM], PKM2 act inconclusive, GALK inh 6%, PI4K2A block -10 and rTrxR1 inhibitor -87%.
CC1(C)CC(=O)C=C(OC(=O)c2ccc(Cl)cc2)C1 was read as TrxR1 substrate 8%[57.1 µM], PKM2 act 3%, GALK inh -2%, PI4K2A block 8 and rTrxR1 inhibitor 4.5µM*.
Screening O=C(CCNc1ccccc1)c1cccc([N+](=O)[O-])c1 returned TrxR1 substrate 3%, PKM2 act 7%, GALK inh 0%, PI4K2A block 19 and rTrxR1 inhibitor 1.6µM*.
`CC1CCCC(C)N1C(=O)COC(=O)/C=C/c1ccc(Br)o1` (stereo unspecified) gave TrxR1 substrate -10%, PI4K2A block -3 and rTrxR1 inhibitor 35µM*.
Screening COC(=O)CC1C(=O)NC2CCCCC2N1C(=O)CCl (stereo unspecified) returned TrxR1 substrate 6%, PKM2 act -19%, GALK inh 3%, PI4K2A block 10 and rTrxR1 inhibitor 20µM*.
Screening CC1(C)CC(=O)C2=C(C1)N(c1ccccc1)C(N)=C(C#N)C2c1cccnc1 (stereo unspecified) returned TrxR1 substrate 2%, PKM2 act 0%, GALK inh 7%, PI4K2A block 5 and rTrxR1 inhibitor 79µM*.
`CC(C)CNC(=O)CC1Oc2ccccc2NC1=O` (stereo unspecified) gave PI4K2A block -2.
`O=C(O)C1Nc2ccccc2C2C=CCC12` (stereo unspecified) gave TrxR1 substrate -5% and rTrxR1 inhibitor 3.5µM*.
Screening COC(=O)CCCn1cc(CN2CC=CS2(=O)=O)nn1 returned PI4K2A block -1.
`CC(C)Cn1c(SCC(=O)Nc2cccnc2Cl)nnc1-c1ccco1` gave TrxR1 substrate 3%, PI4K2A block 0 and rTrxR1 inhibitor 50µM*.
COc1ccc(CNC(=O)Nc2cccs2)cc1OC was read as TrxR1 substrate -1%, PKM2 act 18µM*, GALK inh 0%, PI4K2A block -13 and rTrxR1 inhibitor -16%.
CCOC(=O)C(=O)c1csc(NC=O)n1 was read as PI4K2A block -1.
Cn1c(=O)c2cc(S(=O)(=O)NC(Cc3ccccc3)C(=O)Nc3ccc(F)cc3)ccc2n(C)c1=O (stereo unspecified) was read as TrxR1 substrate 1%, PI4K2A block 1 and rTrxR1 inhibitor 16%.
Screening COc1coc(C(O)CN)cc1=O (stereo unspecified) returned TrxR1 substrate 8%, PKM2 act 2%, GALK inh 2%, PI4K2A block -2 and rTrxR1 inhibitor 35%.
